For 17 compounds, AC50 results are on record in PubChem BioAssay (EPA / NIEHS).

Where “and” joins values, the source holds several entries; their conditions need not be identical. Equal values may be shown once. Calls of active or inactive are those of the source. The calls were made as follows: active = hit-call score of the fitted dose curve at least 0.9, where 1 is the maximum; inactive = score below 0.9.

The subject of the experiment is TTR (gene 7276). Put plainly: CCTE_GLTED_hTTR_0.125uM: CCTE's human Transthyretin (hTTR) Inhibition Assay, with 0.125uM TTR, Great Lakes Toxicology and Ecology Division (GLTED) Lab (AID 2284431).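 Also: hits lower the fluorescence signal relative to DMSO baseline.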 The gist of the method:
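Probe-displacement format: chemicals competing for the T4 site release ANSA from 0.125uM TTR during a 2 h incubation, measured by fluorescence at 380 excitation and 475 emission.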
One may read the AC50 as the concentration giving half of the maximal activity seen. On to `Cc1cc(Cl)ccc1O`, for which the half-maximal activity concentration (AC50) was 14.9 µM (active).
In the case of `O=C(NC(=O)c1c(F)cccc1F)Nc1cc(Cl)c(OC(F)(F)C(F)C(F)(F)F)cc1Cl` (configuration not stated) it was 2.76 µM (active); in that of `Nc1ccc(N)cc1`, 2.42 µM (active); in that of `Oc1c(Br)cc(Br)cc1Br`, 0.0287 µM (active).
On to `Oc1cc(Cl)c(Cl)cc1Cl`, for which the AC50 is 0.114 µM (active).
Turning to `CCOCn1c(-c2ccc(Cl)cc2)c(C#N)c(Br)c1C(F)(F)F`, the half-maximal activity concentration (AC50) was 0.0346 µM (active).
To `O=[N+]([O-])c1ccc(Cl)c([N+](=O)[O-])c1` belongs 4.83 µM (active).
To `O=C(O)COc1cc(Cl)c(Cl)cc1Cl` belongs 0.692 µM (active); to `COc1nn(C(=O)NS(=O)(=O)c2ccccc2OC(F)(F)F)c(=O)n1C`, 9.99 µM (active).
In the case of `Cc1cc(Cl)ccc1OCCCC(=O)O` it was 2.64 µM (active).
Take `O=C(CBr)c1ccc(O)cc1`: the half-maximal activity concentration (AC50) is 4.69 µM (active).
To `O=C1c2ccccc2C(=O)C1C(=O)C(c1ccccc1)c1ccc(Cl)cc1` (configuration not stated) belongs 3.48 µM (active); to `CCCCCCCCCCCCOS(=O)(=O)O`, 2.56 µM (active) and 5.11 µM (active).
`CCCCCCCCCCCCc1cccc(S(=O)(=O)O)c1`: the AC50 is 6.89 µM (active).
`O=[N+]([O-])c1ccccc1O`: the concentration at half-maximal activity (AC50) was 34.8 µM (active) and 21.1 µM (active).
As for `O=S1(=O)OC(c2cc(Br)c(O)c(Br)c2)(c2cc(Br)c(O)c(Br)c2)c2ccccc21`, the AC50 is 0.109 µM (active).
In the case of `CCOP(=S)(OCC)O/N=C(\C#N)c1ccccc1` it was 2.07 µM (active).
